Screens as filed in PubChem.
Gal4-VP16 FLuc: Gal4-VP16 reporter inhibition counter-screen. Drosophila S2 Gal4-VP16 UAS-luciferase, luminescence, 20 h. Potency, µM (highest dose often 53.6 µM), hits mostly inhibitors. 310,000 compounds, 3.5% hits;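 also: Gal4-VP16 expression switched on by copper sulfate through the metallothionein promoter; nearly all actives have a fitted effect of over 50% in size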
RORgamma inh: blocks mouse ROR gamma transcriptional activity | P51450 | Drosophila S2 Gal4-RORgamma UAS-luciferase reporter, 20 h | Potency, µM (top dose mostly 53.6 µM), most hits filed as inhibitors | 310,000 compounds, 5.4% hits | AID 2551; also: nearly all actives have a fitted effect of over 60% in size
Target sequence (P51450 whole entry, looked up, the tested form may be a part): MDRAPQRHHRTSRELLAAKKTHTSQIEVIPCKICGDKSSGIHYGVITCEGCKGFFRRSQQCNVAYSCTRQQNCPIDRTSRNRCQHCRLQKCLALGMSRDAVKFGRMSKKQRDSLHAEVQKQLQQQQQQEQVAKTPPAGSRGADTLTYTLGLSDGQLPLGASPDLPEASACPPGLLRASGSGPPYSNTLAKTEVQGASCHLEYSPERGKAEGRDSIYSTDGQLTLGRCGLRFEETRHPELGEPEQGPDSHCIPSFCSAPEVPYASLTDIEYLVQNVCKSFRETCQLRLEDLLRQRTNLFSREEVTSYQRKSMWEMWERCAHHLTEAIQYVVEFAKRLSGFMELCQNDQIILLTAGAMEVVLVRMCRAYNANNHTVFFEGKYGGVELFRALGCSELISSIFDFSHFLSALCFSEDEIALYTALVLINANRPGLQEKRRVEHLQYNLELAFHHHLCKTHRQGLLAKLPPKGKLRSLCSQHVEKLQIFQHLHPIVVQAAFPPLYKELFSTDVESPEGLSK
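Stably transfected Drosophila Schneider cells are the test system, with ROR gamma fused to Gal4 and luciferase under UAS control; luminescence is read after 20 hr of 700 uM copper sulfate induction at ambient temperature.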
IL1B secr inh: blocks inflammasome-driven IL-1 beta release; 360,000 compounds, 4.7% hits; activity change, % at 57.5 µM; THP-1 LPS/ATP IL-1B secretion, AlphaLISA, 16 h; stronger effect = lower value; in the data active = activity change below about -50%; inconclusive = mostly about -30% to -49%
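THP-1 cells pretreated 1 hr with compounds (up to 57.5 uM final), then stimulated with LPS (250 ng/mL final) plus ATP (1.25 mM final); secreted IL-1B measured by AlphaLISA after 16 hr, decreased signal indicating inhibition.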
MCF10A rereplic: DNA re-replication induction in MCF 10a cells; AID 624296; 350,000 compounds, 2.9% hits; MCF 10A DNA re-replication, Hoechst nuclear intensity, 48 h; Potency, µM (titrated, usually from 46.1 µM), hits mostly activators; also: nearly all actives have a fitted effect of over 50% in size
SW480 rerep: induces DNA re-replication in SW480 colon adenocarcinoma cells; Potency, µM (top dose mostly 46.1 µM), actives largely listed as activators; AID 624297; 340,000 compounds, 1.8% hits; SW480 DNA re-replication, Hoechst DNA content imaging, 48 h; also: nearly all actives have a fitted effect of over 55% in size
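250 cells/well; 23 nL cpd via pin tool; 48 hr, 37 C, 5% CO2; Hoechst 40 min; imager read of total nuclear intensity, ex 405/em 500-530 nm.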
A number is an active result; - = inactive; ? = inconclusive; . = no result shown; ! = not active in a repeat; [ ] = remark or other dose. An excerpt weighted towards active compounds, which were near 11% of everything screened. Unless noted, calls follow the shape of the dose curve; as a rule, active = well fitted curve in the direction sought with a large enough effect; inconclusive = small, poorly fitted or top-dose-only effect, or another doubt; inactive = no such curve, though single readings can be large; an effect the other way counts as inactive or inconclusive.

SMILES	Gal4-VP16 FLuc	RORgamma inh	IL1B secr inh	MCF10A rereplic	SW480 rerep
N#CCC(=O)Nc1ccc(C(=O)OCC(=O)NCCCc2ccccc2)cc1	-	-	-	-	-
O=c1cc(CSc2nnc(-c3cccs3)n2Cc2ccccc2)nc2sc3ccccc3n12	14.1µM	?	-51.1	-	-
COc1ccccc1-c1nc2c3ccccc3nc(=S)n2[nH]1	1.3µM	0.35µM	-	-	-
Cc1ccc2nc(NC(=O)CSCC(=O)OCC(=O)c3ccc(Br)cc3)sc2c1	3.2µM	3.2µM	-	-	-
CCOc1ccccc1C(=S)NC1CCCCC1	?	10µM	-	?	-
C/C(=N\NC(=O)c1ccc(C)cc1)c1c(C)[nH]n(-c2ccccc2)c1=O	1.58µM	1.26µM	-	-	?
COC(=O)CNC(=O)CSc1nc2sccc2c(=O)n1-c1ccccc1	-	-	-	-	-
CC1CCc2c(sc3nc(C4CC4)nc(N4CCN(C(=O)c5ccco5)CC4)c23)C1 (centres undefined)	.	.	-	16µM	?
O=C(/C=C/c1ccco1)Oc1cccc2cccnc12	4.47µM	1.41µM	-94.4	-	?
COc1ccc2cc(C#N)c(=O)oc2c1	-	-	.	.	.
O=C(Nc1ccccc1)Nc1ccccc1C(=O)NCC1CC1	-	-	-	-	-
CCC(C)(C)c1ccc(OCCCC[n+]2ccc(C)cc2)c(C(C)(C)CC)c1	?	?	-95.1	23.1µM	-
CC1(C(=O)Nc2cccc(NS(C)(=O)=O)c2)CCN1Cc1ccccc1OC(F)F (centres undefined)	.	.	-	.	.
Nc1c(S(=O)(=O)c2cccs2)c2nc3ccccc3nc2n1Cc1cccs1	-	-	-	-	-
Cc1ccc2nc(-c3ccc(O)cc3)oc2c1	7.08µM	2.51µM	-	-	-[1.84 µM]
OC(c1ccccc1)c1nc(-c2cc3ccccc3o2)cs1 (centres undefined)	.	.	-	.	.
CC(C)(C)OC(=O)CC12CCCCC1NC(=O)O2 (centres undefined)	-	-	-	-	-
c1ccc(CC2CCN(c3ncnc4sccc34)CC2)cc1	3.98µM	10µM	-51.4	-	?
CC(=O)Nc1ncc(Cc2cccc(Cl)c2)s1	?	-	-	-	?
CC(C)C[C@H](NC(=O)[C@@H](N)Cc1ccccc1)C(=O)N[C@@H](Cc1ccccc1)C(=O)N[C@@H](CCC(N)=O)C(=O)N1CCC[C@H]1C(=O)N[C@@H](CCC(N)=O)C(=O)N[C@@H](CCCN=C(N)N)C(=O)N[C@@H](Cc1ccccc1)C(N)=O	-	-	.	.	.
O=C(Nc1ccc(N2CCN(C(=O)c3cccs3)CC2)c(Cl)c1)c1ccco1	-	?	?	?	-
CCOC(=O)/C(=N\Nc1ccccc1Cl)N1CCN(C)CC1	-	-	-57.6	-	-
O=C(Nc1ccc(Cl)cn1)c1ccc([N+](=O)[O-])o1	?	?	-225.6	11.6µM	2.91µM
CCN(CC(=O)NC(=O)NC1CCCCC1)Cc1ccccc1	.	.	-	-	-
CCCCCC(=O)NC(=S)NC1C2CC3CC(C2)CC1C3 (centres undefined)	7.94µM	2.24µM	-	?	-
SMILES	Gal4-VP16 FLuc	RORgamma inh	IL1B secr inh	MCF10A rereplic	SW480 rerep
COc1ccc(-c2nc(CN3CCN(c4ccccc4OC)CC3)c(C)o2)cc1	-	-	-97	-	-
Cc1ccc(-c2nc(=S)c3c(n2Cc2ccco2)CC(C)(C)OC3)cc1	16µM	2.8µM	-	?	?
CC(=O)c1ccc(N=Nc2ccc(C)cc2)cc1	?	10µM	-	-	-
Cc1cc(NC(=O)CNCC(c2ccccc2)N(C)C)c([N+](=O)[O-])cc1C (centres undefined)	-	-	-	-	-
Cc1cc(C)n2c(SCC(=O)N(CCC#N)c3ccc4c(c3)OCCO4)nnc2n1	.	.	-	.	.
COc1ccc(Br)cc1C1CC(=O)N2CN(C)CSC2=C1C#N (centres undefined)	-	16µM	-	-	-
O=C(N/N=C/c1ccccc1O)C1(O)c2ccccc2-c2ccccc21	0.79µM	0.56µM	-	?	?
CN1CCN(C(=O)/C=C/c2cn(-c3ccccc3)nc2-c2ccc3c(c2)OCCO3)CC1	-	-	-61.6	?	?
Cc1ccc(OCC(O)CN2CCCC2)cc1 (centres undefined)	-	-	-	-	-
Cc1ccc(C)c(N2CCN(C(=O)c3ccc(Cn4c(=S)[nH]c5ccc(N6CCOCC6)cc5c4=O)cc3)CC2)c1	-	2.82µM	-	5.8µM	-
O=C(Nc1ccc(Br)cc1)NC1CCCCCCC1	?	?	-90	-	?
Cn1c2ccccc2c(=O)c2cc(C#Cc3ccsc3)ccc21	-	-	-	?	-
CCCCn1c(SCC(=O)c2ccc3c(c2)OCCO3)nnc1-c1ccoc1C	-	-	-96	-	-
CC(=O)c1cnc(N(C)C)s1	-	-	-	-	-[9.22 µM]
CC(=O)N1CCSc2ccc(S(=O)(=O)Nc3ccccc3C)cc21	-	?	-57.0	-	-
CCOC(=O)c1c(C)oc2c1c(C(c1ccncc1)N1CCOCC1)c(O)c1ccccc12 (centres undefined)	-	?	-	?	-
CCC(=O)c1ccc(OCCSc2ncccn2)cc1	-	11.2µM	-	-[9.22 µM]	-
Brc1ccccc1OCCCCn1cnc2ccccc21	?	-	-84.5	?	-
Cc1c(O)ccc2c1OCO2	-[10 µM]	-[10 µM]	.	.	.
COc1ccc(/C=N/Nc2cc(C)nc3ccc(OC)cc23)c(OC)c1	10µM	11.2µM	-103.9	?	23.1µM
CC1CC(C)CN(C(=O)CN2C(=O)NC3(CCCCCCC3)C2=O)C1 (centres undefined)	.	.	-	-	-
Cc1cccn2cc(-c3cccc(NC(=O)c4cccs4)c3)nc12	-	-	-83.0	-	-
CCN(Cc1nc(-c2cccc(C)c2)no1)C(=O)c1ccc2c(c1)OCO2	-	?	-69.2	-	-
O=C(Nc1cccc(C(F)(F)F)c1)Oc1ccc(Cl)c2cccnc12	1µM	0.501µM	-102.3	-	?
c1ccc(-c2cc3nc(NCC4CC4)nc(NCC4CCCCC4)c3s2)cc1	.	.	-109	.	.
SMILES	Gal4-VP16 FLuc	RORgamma inh	IL1B secr inh	MCF10A rereplic	SW480 rerep
Brc1ccc(Oc2nnnn2-c2ccccc2)cc1	-	?	?	-	-
O=C(NCC12CC3CC(CC(C3)C1)C2)c1nn2c(c1Cl)NC(c1ccco1)CC2C(F)(F)F (centres undefined)	14.1µM	?	-	?	-[9.22 µM]
COc1ccc(OC)c(N/C(=N/c2nc(C)cc(C)n2)NC(C)=O)c1	-	-	-	-	-
COc1ccc(C(O)c2nc(-c3ccccc3)cs2)cc1 (centres undefined)	.	.	-	.	.
Cc1ccc(O)c(NC(=O)c2cc(-c3ccc(F)cc3)on2)c1	-	-	?	-	-
COc1cc(NC(=O)C2CCC(CNc3c(N4CCC(C)CC4)c(=O)c3=O)CC2)cc(OC)c1 (centres undefined)	-	-	-62!	-	-
COc1ccc(-c2[nH]c(-c3cc(OC)c4c(c3)OCO4)nc2-c2ccccc2)cc1	-	?	-	13µM	-
C/C(=N\NC(=O)c1ccccc1)c1c(C)[nH]n(-c2ccccc2)c1=O	1.26µM	0.891µM	-	-	?
Cc1ccc(CC(=O)c2ccc(Cl)cc2)cc1	-	-	-	-	-
Nc1c(-c2ccccc2)cnc2c(-c3ccccc3)cnn12	7.08µM	6.31µM	-	-	-
